Rows were chosen to be rich in hits. Some 19% of all compounds tested hit in one or more screens of this group.
IL1B secr inh: inflammasome signaling inhibition, IL-1 beta readout. 360,000 tested, 4.7% active. THP-1 LPS/ATP IL-1B secretion, AlphaLISA, 16 h; active compounds read low. activity change, % at 57.5 µM; in the data active = activity change below about -50%; inconclusive = mostly about -30% to -49%
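THP-1 cells pretreated 1 hr with compounds (up to 57.5 uM final), then stimulated with LPS (250 ng/mL final) plus ATP (1.25 mM final); secreted IL-1B measured by AlphaLISA after 16 hr, decreased signal indicating inhibition.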
TDP1 inh: blocks human tyrosyl-DNA phosphodiesterase 1 | 350,000 tested, 0.28% active | Potency, µM (highest dose often 130 µM), hits mostly inhibitors | Q9NUW8 | recombinant TDP1, AlphaScreen DNA substrate cleavage; also: nearly all actives have a fitted effect of over 40% in size
Target sequence (Q9NUW8 whole entry, looked up): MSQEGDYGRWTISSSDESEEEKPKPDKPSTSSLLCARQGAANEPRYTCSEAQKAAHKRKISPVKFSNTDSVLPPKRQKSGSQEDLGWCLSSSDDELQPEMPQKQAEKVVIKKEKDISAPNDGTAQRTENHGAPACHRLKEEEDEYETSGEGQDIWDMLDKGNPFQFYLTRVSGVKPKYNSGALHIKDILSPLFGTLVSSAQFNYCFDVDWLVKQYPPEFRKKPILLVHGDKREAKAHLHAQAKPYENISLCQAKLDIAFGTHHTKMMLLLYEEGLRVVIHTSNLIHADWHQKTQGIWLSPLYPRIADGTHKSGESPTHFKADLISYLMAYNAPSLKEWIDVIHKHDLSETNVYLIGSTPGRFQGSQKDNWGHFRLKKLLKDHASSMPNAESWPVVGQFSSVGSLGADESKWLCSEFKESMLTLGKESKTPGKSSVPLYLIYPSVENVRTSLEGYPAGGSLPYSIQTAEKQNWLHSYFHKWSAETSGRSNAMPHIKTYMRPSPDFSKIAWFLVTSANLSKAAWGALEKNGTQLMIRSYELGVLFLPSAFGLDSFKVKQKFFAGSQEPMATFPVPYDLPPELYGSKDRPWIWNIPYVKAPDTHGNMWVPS
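Signal: AlphaScreen proximity between streptavidin donor and anti-FITC acceptor beads on intact substrate. Reaction: Tdp1 1 nM, substrate 15 nM final, 5 min RT after 15 min compound preincubation.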
TGFb SMAD3 inh: TGF-b pathway inhibition; HepG2 CAGA-GFP TGF-b/SMAD3 reporter, GFP fluorescence, 18 h; TGF-beta stimulated, 500 pg/mL final; Potency, µM (doses to about 46.1 µM), hits mostly inhibitors; 410,000 tested, 1.2% active; AID 588855; also: nearly all actives have a fitted effect of over 65% in size
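Using HEPG2 CAGA-GFP reporter cells at 1000 cells/well, we pinned test compounds, stimulated with recombinant TGF-beta (500 pg/mL final) and measured total well GFP after 18 h.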
TDP1 cell noCPT: qHTS for Inhibitors of human tyrosyl-DNA phosphodiesterase 1 (TDP1): qHTS in cells in absence of CPT; DT40 Tdp1-/- hTDP1 cells, no CPT, ATP luminescence, 48 h; Potency, µM (highest dose often 46.2 µM), hits mostly inhibitors; 420,000 tested, 15% active; AID 686978, 2013; also: nearly all actives have a fitted effect of over 55% in size
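No-CPT arm: Tdp1-/-;hTDP1 DT40 cells (400/well) plus compounds, incubated ≥48 hr at 37 °C. Readout CellTiter-Glo luminescence.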
DT40 TDP1 CPT: growth inhibition of DT40 Tdp1-/-;hTDP1 cells with camptothecin (screen for TDP1 inhibitors). chicken DT40 Tdp1-/-;hTDP1 cells + 20 nM CPT, ATP luminescence, 48 h. 420,000 tested, 12% active. Potency, µM (doses to about 46.2 µM), usual class: inhibitors; also: nearly all actives have a fitted effect of over 55% in size
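Chicken DT40 Tdp1-/- cells stably complemented with human TDP1 were seeded at 400 cells/well in medium containing 20 nM camptothecin, exposed to pin-transferred compounds, and grown at 37 °C for at least 48 hr. Viability was read as ATP luminescence.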
HepG2 tox: kills HepG2 cells in TGF-b inhibitor counter-screen | HepG2 CAGA-GFP viability, ATP luminescence, 18 h | Potency, µM (top dose mostly 46.1 µM), most hits filed as cytotoxic | 410,000 tested, 0.76% active | AID 588856
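CellTiter-Glo luminescence gave cytotoxicity after 18 hours at 37 degrees C. The cells were HepG2 CAGA-GFP in 1% FBS DMEM, stimulated with 500 pg/mL TGF-beta after compound addition. %Activity was normalised to no-cell wells (complete cell-killing) and DMSO (no toxicity), and curves were fitted and classified.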
Each line names hits and unclear results; the compound was inactive in the other large screens. Unless noted, calls follow the shape of the dose curve; as a rule, active = well fitted curve in the direction sought with a large enough effect; inconclusive = small, poorly fitted or top-dose-only effect, or another doubt; inactive = no such curve, though single readings can be large; an effect the other way counts as inactive or inconclusive.

O=C(N[C@H]1C/C=C\C[C@@H](CC(=O)N(CCO)Cc2ccccc2)C(=O)N2CCC[C@@H]2COC1=O)OCC1c2ccccc2-c2ccccc21	TDP1 cell noCPT 6.51µM, DT40 TDP1 CPT 8.2µM
COc1ccc(NC(=O)Cc2nnc(SCC(=O)c3ccc(F)cc3)n2C)cc1	none
COc1ccc(Cn2ccc3nc(C)c(C(=O)Nc4cc(C)cc(C)c4)cc3c2=O)cc1	TDP1 cell noCPT inconclusive, DT40 TDP1 CPT inconclusive (no result: IL1B secr inh)
O=c1cnc2cnc(Oc3cccc(Cl)c3)nc2n1Cc1ccc(F)cc1	TDP1 cell noCPT 23µM, DT40 TDP1 CPT inconclusive (no result: IL1B secr inh, TDP1 inh, TGFb SMAD3 inh, HepG2 tox)
CNc1ccc(C(=O)Oc2cc(O/N=[N+](\[O-])N(C)C)c([N+](=O)[O-])cc2[N+](=O)[O-])cc1	none (no result: IL1B secr inh, TDP1 cell noCPT, DT40 TDP1 CPT)
CCOC(=O)c1cccc(NC(=O)NC(C)c2c(-n3cccc3)sc3c2CCN(C)C3)c1 (centres undefined)	TGFb SMAD3 inh inconclusive, TDP1 cell noCPT 16µM, DT40 TDP1 CPT 15µM (no result: IL1B secr inh)
Cc1ccc(-n2c3nc(=O)[nH]c(=O)c-3cc3c(C)nn(-c4ccccc4)c32)cc1C	none (no result: IL1B secr inh)
O=C(NCCc1ccccc1Cl)C1CCN(c2nc3ccccc3nc2C(F)(F)F)CC1	TDP1 cell noCPT inconclusive, DT40 TDP1 CPT inconclusive (no result: IL1B secr inh)
O=[N+]([O-])c1cccc(/C=N/Nc2nc(NCc3ccccc3)nc(N3CCOCC3)n2)c1O	TGFb SMAD3 inh inconclusive, TDP1 cell noCPT inconclusive, DT40 TDP1 CPT 13µM
O=C(N[C@@H](Cc1ccccc1)C(=O)CCl)OCc1ccccc1	IL1B secr inh -111, TGFb SMAD3 inh inconclusive, TDP1 cell noCPT 2.3µM, DT40 TDP1 CPT 2.3µM
CC1(C)Cc2ccccc2/C(=C/C(=O)N2CCCCCC2)N1	TGFb SMAD3 inh inconclusive, TDP1 cell noCPT 26µM, DT40 TDP1 CPT 16µM
CCCCn1c(N)c(N(CCOC)C(=O)c2cc(CC)c(C)s2)c(=O)[nH]c1=O	none
CCOC(=O)c1cnc2ccc(OCC)cc2c1NCc1cccnc1	IL1B secr inh inconclusive, TGFb SMAD3 inh inconclusive, TDP1 cell noCPT inconclusive, DT40 TDP1 CPT inconclusive
COc1ccc(OC)c(-c2cc(C(=O)N/N=C/c3cc(OC)c(OC)cc3OC)c3ccccc3n2)c1	IL1B secr inh inconclusive, TDP1 cell noCPT 9.2µM, DT40 TDP1 CPT 16.4µM (no result: TDP1 inh)
COc1ccc(C2CC(C(F)(F)F)n3nc(C(=O)Nc4ccc5c(c4)OCO5)cc3N2)cc1 (centres undefined)	TDP1 cell noCPT inconclusive, DT40 TDP1 CPT inconclusive
CCCCNC(=O)C(c1ccc(OCC(=O)OC)c(C(=O)OC)c1)N(CCOC)C(=O)CCCCCN1C(=O)NC(c2ccc(-c3ccccc3)cc2)C(C(=O)OCc2ccccc2)=C1C (centres undefined)	none (no result: IL1B secr inh, TGFb SMAD3 inh, TDP1 cell noCPT, DT40 TDP1 CPT, HepG2 tox)
CCc1ccc(CN2CCc3nc(N4CCN(c5ccccc5F)CC4)ncc3C2)cc1	TDP1 cell noCPT 18µM, DT40 TDP1 CPT inconclusive (no result: IL1B secr inh)
O=C(NNS(=O)(=O)c1ccc(F)c(Cl)c1)c1cccc(S(=O)(=O)N2CCOCC2)c1	none
CCCCn1c(N)c(N(CCOC)C(=O)CN(C)CC(=O)Nc2ccc(Cl)c(Cl)c2)c(=O)[nH]c1=O	IL1B secr inh inconclusive, TDP1 cell noCPT inconclusive, DT40 TDP1 CPT 18µM
O=C(CSc1nnc(-c2ccco2)n1CC1CCCO1)c1ccc(F)cc1 (centres undefined)	TDP1 cell noCPT 21µM, DT40 TDP1 CPT 18µM
Cc1cc(C)nc(N2CCCC(C(=O)Nc3ccc4nc(C)c(C)nc4c3)C2)n1 (centres undefined)	TDP1 cell noCPT 13µM, DT40 TDP1 CPT inconclusive
O=C(Nc1ccc(Cl)cc1Cl)c1cccc(N2C(=O)C=CC2=O)c1	TGFb SMAD3 inh inconclusive, TDP1 cell noCPT 0.581µM, DT40 TDP1 CPT 1.03µM
Cc1c(Cl)cccc1N1C(N)=C(C#N)C(c2cc(CN3CCOCC3)cs2)C2=C1CCCC2=O (centres undefined)	TDP1 cell noCPT inconclusive, DT40 TDP1 CPT inconclusive (no result: IL1B secr inh)
Cc1cc(C(=O)N2CCN(c3cccc(C)c3C)CC2)c2c(C)nn(-c3ccccc3)c2n1	TDP1 cell noCPT 7.31µM, DT40 TDP1 CPT inconclusive (no result: IL1B secr inh)
Clc1ccc(C2[C@H]3CN(Cc4ccc(-c5ccccc5)cc4)[C@H](c4ccccc4)C34CC2(c2cccnc2)C4)cn1 (some centres undefined)	none (no result: IL1B secr inh, TGFb SMAD3 inh, TDP1 cell noCPT, DT40 TDP1 CPT, HepG2 tox)

Source: PubChem BioAssay (National Center for Advancing Translational Sciences (NCATS))
